Structures are written as SMILES. Several values for one entry are separate records, joined by “and”; a condition that tells them apart may be missing. Equal values may be shown once. Results filed as inconclusive are left out. A structure can be active in one record and inactive in another. Activity calls are given as the source filed them. The call rests on the fitted dose curve; in most records, active means well fitted curve in the direction sought with a large enough effect in the repeat runs; inconclusive means weak or mixed curves; inactive means no such curve, though single readings can be large; an effect the other way counts as inactive or inconclusive.

The nature of assay [1]: qHTS RealTime-Glo MT Cell Viability Assay in HEK293 cells - 16 hour (AID 1224872). Further: nearly all actives have a fitted effect of over 50% in size. Further: potency means the concentration at half of the fitted maximal effect. The essentials:
(§1)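 Quantitative high-throughput screen of the Tox21 10K library in HEK293: cells and RealTime-Glo reagents plated together, compound added at 5 h, luminescence monitored through 40 h at 37 C.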

Assay [2] in a line: qHTS RealTime-Glo MT Cell Viability Assay in HepG2 cells - 8 hour (AID 1224873). Further: nearly all actives have a fitted effect of over 55% in size. The essentials: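 HepG2 cells (600/well) mixed with RealTime-Glo MT reagent, settled 5 h at 37 C/5% CO2 before compound addition. Nonlytic NanoLuc luminescence from viable-cell prosubstrate reduction read repeatedly during 40 h treatment at 37 C.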
Assay [3] in a line: qHTS RealTime-Glo MT Cell Viability Assay in HEK293 cells - 40 hour (AID 1224874). Further: nearly all actives have a fitted effect of over 50% in size. Further: potency means the concentration at half of the fitted maximal effect. The note with it: RealTime-Glo luminescence; max response: stronger effect = lower value. The essentials:
(§2)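 Luminescence readout at each listed time point; HEK293, 600 cells/well, RealTime-Glo MT reagent added with cells; compounds pinned (23 nL in DMSO) after 5 h at 37 C; continuous culture at 37 C.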

Assay [4] can be described thus: A CellTox Green Cytotoxicity Assay to monitor cytotoxicity in HEK293 cells - 24 hour (AID 1224875). Further: series mostly up to about 77 µM; nearly all actives have a fitted effect of over 45% in size. The essentials:
(§3)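 Read-out: fluorescence of a cell-impermeant cyanine dye staining DNA of dead cells, proportional to cytotoxicity. HEK293, 600 cells/well with reagent, compound (23 nL DMSO) added after 5 h; reads at 0, 8, 16, 24, 32, 40 h.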

The nature of assay [5]: A CellTox Green Cytotoxicity Assay to monitor cytotoxicity in HepG2 cells - 16 hour (AID 1224876). Further: nearly all actives have a fitted effect of over 45% in size. The essentials: (§4)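 HepG2, 600 cells/well premixed w/ CellTox Green; 5 h settle, 37 C/5% CO2; pintool cpd add (DMSO); 37 C, 40 h; fluorescence read at 0, 8, 16, 24, 32, 40 h.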
A short description of assay [6]: qHTS RealTime-Glo MT Cell Viability Assay in HepG2 cells - 32 hour (AID 1224877). Further: nearly all actives have a fitted effect of over 55% in size. Further: potency means the concentration at half of the fitted maximal effect. The essentials: (§5)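 Compound treatment began 5 h after plating HepG2 cells (600/well) with NanoLuc luciferase and prosubstrate. Plates stayed at 37 C for 40 h; luminescence was captured at six time points, 0 h through 40 h.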
(In general: Quantitative high-throughput screening tests each substance at several concentrations.)

Assay [7] in a line: A CellTox Green Cytotoxicity Assay to monitor cytotoxicity in HepG2 cells - 24 hour (AID 1224878). Further: nearly all actives have a fitted effect of over 45% in size. Further: potency means the concentration at half of the fitted maximal effect. The essentials:
as §4

Assay [8] is described as follows: A CellTox Green Cytotoxicity Assay to monitor cytotoxicity in HepG2 cells - 40 hour (AID 1224879). Further: nearly all actives have a fitted effect of over 40% in size. Further: potency means the concentration at half of the fitted maximal effect. The essentials:
as §4

Assay [9] can be described thus: qHTS RealTime-Glo MT Cell Viability Assay in HEK293 cells - 0 hour (AID 1224880). Further: top concentration of the series differs between compounds; nearly all actives have a fitted effect of over 45% in size. The essentials: as §2
Assay [10] can be described thus: A CellTox Green Cytotoxicity Assay to monitor cytotoxicity in HEK293 cells - 32 hour (AID 1224881). Further: nearly all actives have a fitted effect of over 40% in size. Further: potency means the concentration at half of the fitted maximal effect. The essentials: as §3
A short description of assay [11]: A CellTox Green Cytotoxicity Assay to monitor cytotoxicity in HepG2 cells - 0 hour (AID 1224882). Further: nearly all actives have a fitted effect of over 35% in size. The essentials: as §4
Assay [12] is described as follows: A CellTox Green Cytotoxicity Assay to monitor cytotoxicity in HepG2 cells - 32 hour (AID 1224883). Further: nearly all actives have a fitted effect of over 50% in size. Further: potency means the concentration at half of the fitted maximal effect. The essentials: as §4
Assay [13] is described as follows: A CellTox Green Cytotoxicity Assay to monitor cytotoxicity in HEK293 cells - 8 hour (AID 1224884). Further: nearly all actives have a fitted effect of over 35% in size. The essentials:
as §3

The nature of assay [14]: qHTS RealTime-Glo MT Cell Viability Assay in HepG2 cells - 16 hour (AID 1224885). Further: nearly all actives have a fitted effect of over 50% in size. The essentials: as §5
Assay [15] in a line: qHTS RealTime-Glo MT Cell Viability Assay in HEK293 cells - 24 hour (AID 1224886). Further: nearly all actives have a fitted effect of over 50% in size. Further: potency means the concentration at half of the fitted maximal effect. The essentials: as §1
The nature of assay [16]: qHTS RealTime-Glo MT Cell Viability Assay in HEK293 cells - 8 hour (AID 1224887). The essentials: as §2
Assay [17] can be described thus: A CellTox Green Cytotoxicity Assay to monitor cytotoxicity in HEK293 cells - 16 hour (AID 1224888). Further: nearly all actives have a fitted effect of over 35% in size. The essentials:
as §3

Assay [18] can be described thus: qHTS RealTime-Glo MT Cell Viability Assay in HepG2 cells - 0 hour (AID 1224889). Further: nearly all actives have a fitted effect of over 50% in size. The essentials:
as §5

The nature of assay [19]: A CellTox Green Cytotoxicity Assay to monitor cytotoxicity in HepG2 cells - 8 hour (AID 1224890). Further: nearly all actives have a fitted effect of over 45% in size. The essentials:
as §4

The nature of assay [20]: qHTS assay to identify small molecule antagonists of the estrogen receptor alpha (ER-alpha) signaling pathway using the BG1 cell line in the presence of 0.1 nM 17-beta-estradiol - cell viability counter screen (AID 1259241). Further: nearly all actives have a fitted effect of over 40% in size. The essentials: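 Estradiol-stimulated (0.1 nM) VM7Luc4E2 cells exposed to compounds 22 hr; viability measured by fluorescence of cleaved CellTiter-Fluor substrate after 30 min.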
On the % scale 0 is the no-effect control and ±100 the full control effect.

Turning to `O=C(c1ccccc1)c1ccc(O)cc1O`, the Potency entry in assay [1], in [2], in assay [4], in [5], in assay [6] and in [9] was “inactive” in each case. For the same compound, the Potency result in assay [10], in assay [11], in assay [13], in assay [14], in [15] and in assay [16] was “inactive” throughout. Further, the Potency result in assay [17], in assay [18] and in assay [19] was “inactive” throughout. Besides, the max response in assay [3] was -11.1% (inactive) and -19.8% (inactive). Moreover, the Potency result was “inactive and 38.9 µM (active)” in assay [7]; “inactive and 43.6 µM (active)” in assay [8]; “inactive and 43.6 µM (active)” in assay [12].

With `COC(=O)c1ccccc1`, the Potency entry in [1], in assay [2], in assay [4], in assay [5], in assay [6] and in assay [7] was “inactive” in each case. The Potency entry in assay [8], in assay [9], in [10], in assay [13], in assay [14] and in [16] was “inactive” throughout. Also, the Potency entry in assay [17], in [18], in assay [19] and in assay [20] was “inactive” in each case. Besides, the Potency in assay [3] was 12.3 µM (active); in assay [15], “inactive and 12.3 µM (active)”. Moreover, the max response in assay [3] is 7.68% (inactive).

Consider `Cc1cccc([N+](=O)[O-])c1C`, for which the Potency result in [1], in [2], in [4], in [5], in [6] and in assay [7] was “inactive” in each case. Further, the Potency entry in assay [8], in assay [9], in assay [10], in [11], in [12] and in assay [13] was “inactive” each time. The Potency result in assay [14], in [15], in assay [16], in [17], in [18] and in assay [19] was “inactive” each time. Also, the Potency result in assay [20] is “inactive”. The max response in assay [3] is 2.52% (inactive) and -15.5% (inactive).

In the case of `CC(C)OC=O`, the Potency result in assay [1], in [2], in assay [4], in assay [5], in [6] and in [7] was “inactive” throughout. Moreover, the Potency result in assay [8], in [9], in [10], in [11], in [12] and in [13] was “inactive” throughout. For the same compound, the Potency result in assay [14], in assay [15], in assay [16], in assay [17], in assay [18] and in assay [19] was “inactive” in each case. For the same compound, the max response in assay [3] was 5.62% (inactive) and -7.32% (inactive).

In the case of `c1ccc(Nc2ccccc2)cc1`, the Potency in assay [1] is 17.4 µM (active) and inactive; in assay [3], 19.5 µM (active); in assay [6] it was 38.9 µM (active) and inactive; in assay [7] it was 43.6 µM (active); in assay [8], 34.7 µM (active); in [10], 21.9 µM (active) and inactive. Also, the Potency in [12] was 38.9 µM (active) and inactive; in assay [15], 17.4 µM (active) and inactive. In addition, the Potency result in assay [2], in assay [5], in assay [9], in [11], in assay [13] and in assay [14] was “inactive” each time. For the same compound, the Potency result in [16], in [17], in assay [18], in [19] and in assay [20] was “inactive” in each case. Also, the max response in [3] was 12.7% (inactive).

Turning to `CCCCC(CC)COC(=O)c1ccc(N(C)C)cc1` (centres undefined), the Potency result in [1], in assay [2], in assay [4], in assay [5], in assay [6] and in assay [7] was “inactive” throughout. Also, the Potency entry in [8], in assay [9], in assay [10], in assay [11], in assay [12] and in assay [13] was “inactive” throughout. Also, the Potency entry in assay [14], in assay [15], in [16], in [17], in [18] and in assay [19] was “inactive” throughout. Further, the Potency result in assay [20] was “inactive”. Besides, the max response in assay [3] was -14.3% (inactive) and -13.1% (inactive) and -14.9% (inactive).

`Cc1cccc(C(=O)O)c1`: the Potency entry in [1], in assay [2], in assay [4], in [5], in assay [6] and in [7] was “inactive” in each case. Besides, the Potency entry in assay [8], in assay [9], in assay [10], in assay [11], in assay [12] and in assay [13] was “inactive” throughout. Moreover, the Potency result in assay [14], in assay [15], in assay [16], in assay [17], in [18] and in assay [19] was “inactive” in each case. In addition, in assay [3], the max response was 0.572% (inactive) and -3.52% (inactive).

Regarding `CC(=O)c1ccccn1`, the Potency result in assay [1], in assay [2], in assay [4], in assay [5], in assay [6] and in [7] was “inactive” each time. For the same compound, the Potency result in [8], in assay [9], in assay [10], in assay [11], in assay [12] and in assay [13] was “inactive” throughout. In addition, the Potency entry in assay [14], in [15], in [16], in [17], in assay [18] and in assay [19] was “inactive” each time. The Potency result in assay [20] is “inactive”. The max response in assay [3] was 3.52% (inactive) and 4.42% (inactive).

`O=C(OCc1ccccc1)c1ccccc1O`: the Potency entry in assay [1], in [2], in [4], in assay [5], in assay [6] and in [7] was “inactive” in each case. Moreover, the Potency entry in assay [8], in [9], in assay [10], in [11], in [12] and in [13] was “inactive” in each case. Further, the Potency result in assay [14], in [15], in [16], in assay [17], in [18] and in assay [19] was “inactive” each time. In addition, the max response in assay [3] was -14.6% (inactive) and -4.96% (inactive).

Turning to `COC(=O)CCC(=O)OC`, the Potency entry in assay [1], in assay [2], in assay [4], in assay [5], in assay [6] and in [7] was “inactive” each time. Besides, the Potency result in assay [8], in assay [9], in assay [10], in assay [11], in assay [12] and in assay [13] was “inactive” in each case. Also, the Potency result in [14], in [15], in assay [16], in assay [17], in assay [18] and in [19] was “inactive” in each case. Moreover, the Potency entry in assay [20] was “inactive”. Further, the max response in assay [3] is -3.79% (inactive) and 17.6% (inactive).

Turning to `CCCCC(CC)COP(=O)(OCC(CC)CCCC)OCC(CC)CCCC` (centres undefined), the Potency result in assay [1], in assay [2], in [4], in [5], in [6] and in assay [7] was “inactive” in each case. Moreover, the Potency result in assay [8], in [9], in assay [10], in assay [11], in assay [12] and in assay [13] was “inactive” in each case. The Potency entry in [14], in assay [15], in assay [16], in assay [17], in [18] and in assay [19] was “inactive” throughout. Moreover, the max response in assay [3] was -14.5% (inactive).

(Values after PubChem BioAssay (Tox21).)
